The supplement of paper PMC6135742
Counter-ions that a name gives are not always drawn. ± gives the standard deviation of the averaged measurements. Over roughly 2,600 compounds, “total cell number (DAPI+ nuclei) relative to DMSO vehicle control” has its median near -1.4; the lowest 2% begin near -23. The entries come from a sample that favours the lowest values as a whole.

Test system: jimpy (Plp1 jimpy) mouse iPSC-derived oligodendrocyte progenitor cells
Test: total cell number (DAPI+ nuclei) relative to DMSO vehicle control (SDs above negative control mean); higher = more surviving cells
Conditions: 10 µM; 3 days

Row | Structure (SMILES) | total cell number
1 | CC(C)(NS(=O)(=O)c1ccc(Oc2ccc(F)cc2)cc1)C(=O)NO | -2.86
2 | CC(N)(Cc1ccc(O)c(O)c1)C(=O)O (racemic) [(±)-3-(3,4-dihydroxyphenyl)-2-methyl-DL-alanine] | -2.34
3 | N=C(N)SCCN [2-(2-Aminoethyl)isothiourea dihydrobromide] | -2.29
4 | CCCCNc1ncc(-c2ccc(CN3CCOCC3)cn2)c(NC2CCC(O)CC2)n1 (stereo not given) | -8.26
5 | O=C(Nc1c[nH]nc1-c1nc2ccc(CN3CCOCC3)cc2[nH]1)NC1CC1 | -22.6
6 | O=C(NC1CCOCC1)c1ccc(-c2cc(-c3c[nH]nc3-c3ccccn3)ccn2)cc1 | -0.803
7 | O=C(O)Cn1nnc(-c2cc(N3CCC(Oc4cc(F)ccc4Br)CC3)no2)n1 | 3.6
8 | CC(C)N(CCCNC(=O)Nc1ccc(C(C)(C)C)cc1)C[C@H]1O[C@@H](n2cc(Br)c3c(N)ncnc32)[C@H](O)[C@@H]1O | -7.77
9 | CCS(=O)(=O)Nc1ccc2c(c1)/C(=C(/Nc1ccc(CN3CCCCC3)cc1)c1ccccc1)C(=O)N2 [Hesperadin] | -17.7
10 | CN(C)Cc1cccc(N/C(=C2\C(=O)Nc3cc(C(N)=O)ccc32)c2ccccc2)c1 | -14.3
11 | COC(=O)c1ccc2c(c1)NC(=O)/C2=C(\Nc1ccc(N(C)C(=O)CN2CCN(C)CC2)cc1)c1ccccc1 [Nintedanib (BIBF 1120)] | -23
12 | C[C@@H]1O[C@@H](OC[C@H]2O[C@@H](Oc3c(-c4ccc(O)c(O)c4)oc4cc(O)cc(O)c4c3=O)[C@H](O)[C@@H](O)[C@@H]2O)[C@H](O)[C@H](O)[C@H]1O [Rutin] | -0.749
13 | CCCNS(=O)(=O)Nc1ncnc(OCCOc2ncc(Br)cn2)c1-c1ccc(Br)cc1 [Macitentan] | -0.584
14 | CC(C)[C@H](NC(=O)c1ccc2ccccc2n1)C(=O)N[C@@H](CC(=O)O)C(=O)COc1c(F)cccc1F | 15.6
15 | CC(C)C[C@H](NC(=O)[C@H](Cc1ccccc1)NC(=O)c1cnccn1)B(O)O [Bortezomib (PS-341)] | -20.2
16 | CC(C)C[C@H](NC(=O)[C@@H](NC(=O)c1cccc(-c2ccccc2)n1)[C@@H](C)O)B(O)O | -22.6
17 | C=CC(N)CCC(=O)O (racemic) [(±)-gamma-Vinyl GABA] | -0.562
18 | COc1ccc(C2CC(=O)c3c(O)cc(OC4OC(COC5OC(C)C(O)C(O)C5O)C(O)C(O)C4O)cc3O2)cc1OC (stereo not given) [Methyl-Hesperidin] | -1.13
19 | NCC(O)c1ccc(O)c(O)c1 (racemic) [(±)-Norepinephrine (+)bitartrate] | 0.169
20 | Cc1nc(Nc2ncc(C(=O)Nc3c(C)cccc3Cl)s2)cc(N2CCN(CCO)CC2)n1 [Dasatinib] | -22.6
21 | COc1cccc(C(=O)NCCN2CCN(c3ccc(Cl)cc3)CC2)c1 | -2.1
22 | CNC(=O)c1ccc2cc([C@@]3(O)CCn4cncc43)ccc2c1 [TAK-700 (Orteronel)] | 0.9
23 | CC1(C)S[C@@H]2[C@H](NC(=O)C(C(=O)O)c3ccccc3)C(=O)N2[C@H]1C(=O)O (stereo not given in full) [Carbenicillin disodium] | 0.323
24 | Cc1nc(N)sc1-c1ccnc(Nc2ccc(N3CCOCC3)cc2)n1 | -22.6
25 | O=C(Nc1ccc(-c2ccnc(Nc3ccc(N4CCOCC4)cc3)n2)cc1)C1CCCN1 (stereo not given) | -12.4

Row | Structure (SMILES) | total cell number
26 | N#CCNC(=O)c1ccc(-c2ccnc(Nc3ccc(N4CCOCC4)cc3)n2)cc1 | -12.5
27 | CC(C)OC(=O)C(C(=O)OC(C)C)=C1SC=CS1 [Malotilate] | 7.42
28 | COc1ccc(C2(CNC(=O)c3ccc(NC(=O)c4ccco4)cc3)CCOCC2)cc1 | -6.22
29 | CCc1cccc(CC)c1NC(=O)N1Cc2[nH]nc(NC(=O)c3ccc(N4CCN(C)CC4)cc3)c2C1 | -17.5
30 | CO[C@@H](C(=O)N1Cc2[nH]nc(NC(=O)c3ccc(N4CCN(C)CC4)cc3)c2C1)c1ccccc1 | -24.2
31 | COc1cc2c(Oc3ccc4[nH]c(C)cc4c3F)ncnc2cc1OCCCN1CCCC1 [Cediranib (AZD2171)] | -26.9
32 | Cc1cc2c(F)c(Oc3ncnn4cc(OC[C@@H](C)OC(=O)[C@H](C)N)c(C)c34)ccc2[nH]1 | -4.11
33 | Cc1cc2c(F)c(Oc3ncnn4cc(OC[C@@H](C)O)c(C)c34)ccc2[nH]1 | -1.9
34 | CN(C)C(=O)[C@H](O)[C@H](Cc1ccccc1)NC(=O)c1cc2cc(Cl)ccc2[nH]1 | 0.79 ± 0.2
35 | CCCC(CCC)C(=O)O[C@H]1C[C@H]2CC[C@@H](C1)[N+]2(C)C [Anisotropine methyl bromide] | 12.1
36 | CS(=O)(=O)N1CCN(Cc2cc3nc(-c4cccc5[nH]ncc45)nc(N4CCOCC4)c3s2)CC1 | -23.7
37 | Cc1c(CN2CCN(C(=O)[C@H](C)O)CC2)sc2c(N3CCOCC3)nc(-c3cnc(N)nc3)nc12 | -11.4
38 | COc1ccc(-c2nc(N3CCOCC3)c3sc(CN(C)c4ncc(C(=O)NO)cn4)cc3n2)cn1 | -10.4
39 | O=c1cc(-c2ccccc2)oc2cc(O)c(O)c(O)c12 [Baicalein] | -6.52
40 | CCCCOc1ccc(C(=O)Nc2ccc(F)cc2F)cc1 | 1.72
41 | CCCCCCCCCCCC1=C(O)C(=O)C=C(O)C1=O [Embelin] | 1
42 | COc1cc(Nc2ncc3c(n2)-c2ccc(Cl)cc2C(c2c(F)cccc2OC)=NC3)ccc1C(=O)O [Alisertib (MLN8237)] | -12.8
43 | NS(=O)(=O)c1ccc(-n2nc(C(F)(F)F)cc2-c2ccc(Cl)cc2)cc1 | 0.298
44 | Cc1ccc(-c2cc(C(F)(F)F)nn2-c2ccc(S(N)(=O)=O)cc2)cc1 [Celecoxib] | 0.578 ± 0.53
45 | NCC(=O)Nc1ccc(-n2nc(C(F)(F)F)cc2-c2ccc3c(ccc4ccccc43)c2)cc1 | -26.5
46 | CCCCc1nc2cc(/C=C/C(=O)NO)ccc2n1CCN(CC)CC [Pracinostat (SB939)] | -12.2
47 | CCN(CC)CCNC(=O)c1c(C)[nH]c(/C=C2\C(=O)Nc3ccc(F)cc32)c1C [Sunitinib Malate] | -26.5
48 | Cc1[nH]c(/C=C2\C(=O)Nc3ccccc32)c(C)c1CCC(=O)O [TSU-68 (SU6668, Orantinib)] | -0.233
49 | CCN(CC)CCNC(=O)c1cc(S(C)(=O)=O)ccc1OC [Tiapride hydrochloride] | -1.15
50 | CCN(CC)CCNC(=O)c1c(C)[nH]c(/C=C2\C(=O)Nc3ccc(F)cc32)c1C [Sunitinib malate] | -11.2
